# Test results as given in PubChem BioAssay AID1159580 (chemical genetic matrix, 2015).
# The campaign covered roughly 5,500 compounds. About 2,000 (36%) were called active. About 18% were inconclusive and are not listed. The list shows a part of the results. A number with no mark means an inactive call. Rule as the data show it: active = normalized growth mostly below about 0.91 (no sharp cut-off); inconclusive = no clear call, values can overlap the other calls; inactive = mostly above about 0.92.
# Assay: chemical genetic growth profiling, strain panel (AID 1159580);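 also: tested at 20 µM; growth read once vehicle control cultures reached saturation at 30 °C; 1 = growth at the plate median or of vehicle wells; lower values mean less growth of the strain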
# Conditions: S. cerevisiae deletion strains, growth OD
smiles,measurement,setting,value
O=c1cc(C(F)(F)F)[nH]c2c(Cl)cccc12,normalized growth,"locus YAL013W, strain DEP1, hits give low values",0.884 (active)
same,normalized growth,"locus YBR229C, strain ROT2, hits give low values",0.816 (active)
same,normalized growth,"locus YDL101C, strain DUN1, hits give low values",0.883 (active)
same,normalized growth,"locus YDR150W, strain NUM1, hits give low values",0.86
same,normalized growth,"locus YEL061C, strain CIN8, hits give low values",0.886 (active)
same,normalized growth,"locus YGR078C, strain PAC10, hits give low values",0.813 (active)
same,normalized growth,"locus YGR229C, strain SMI1, hits give low values",0.929 (active)
same,normalized growth,"locus YHR030C, strain SLT2, hits give low values",0.847
same,normalized growth,"locus YHR087W, strain rtc3, hits give low values",0.831 (active)
same,normalized growth,"locus YJR043C, strain POL32, hits give low values",0.905 (active)
same,normalized growth,"locus YJR075W, strain HOC1, hits give low values",0.779 (active)
same,normalized growth,"locus YLR039C, strain RIC1, hits give low values",0.846
same,normalized growth,"locus YLR058C, strain SHM2 (second series), hits give low values",0.84 (active)
same,normalized growth,"locus YLR085C, strain ARP6, hits give low values",0.827
same,normalized growth,"locus YLR262C, strain YPT6, hits give low values",0.847
same,normalized growth,"locus YML094W, strain GIM5, hits give low values",0.938
same,normalized growth,"locus YMR219W, strain ESC1, hits give low values",0.831 (active)
same,normalized growth,"locus YMR263W, strain SAP30, hits give low values",0.844 (active)
same,normalized growth,"locus YNL153C, strain GIM3, hits give low values",0.86 (active)
same,normalized growth,"locus YNL298W, strain CLA4 (second series), hits give low values",0.902
same,normalized growth,"locus YNL322C, strain KRE1, hits give low values",0.863 (active)
same,normalized growth,"locus YNR030W, strain Alg12, hits give low values",0.919
same,normalized growth,"locus YOL006C, strain TOP1, hits give low values",0.913
same,normalized growth,"locus YPL055C, strain LGE1, hits give low values",0.823 (active)
same,normalized growth,"locus YPL241C, strain CIN2, hits give low values",0.935
same,normalized growth,"locus YPR135W, strain CTF4, hits give low values",0.874
